The source of these data is PubChem BioAssay (NCATS).

Assay [1] has as its target Glutathione peroxidase 1 (Homo sapiens) (UniProt P07203). The assay is described as follows: Primary qHTS Assay for Inhibitors of Recombinant Selenoprotein Glutathione Peroxidase 1 (GPX1) (AID 1845191). For activity, negative = inhibition: % is set by controls: 0 for no effect and ±100 for the full control effect. Note: nearly all actives have a fitted effect of over 65% in size. Put shortly:
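Recombinant GPX1 (10 nM final) was preincubated with compound for 30 min at room temperature, then reacted with 1 mM GSH, 0.5 mM CHP, 0.5 mM NADPH and 100 nM glutathione reductase; NADPH fluorescence (340/450 nm) was read at 0 and 15 min.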
Background: qHTS replaces the single test concentration by a dilution series.

In assay [2] the target is Phospholipid hydroperoxide glutathione peroxidase GPX4 (Homo sapiens) (UniProt P36969). The assay is described as follows: Primary qHTS Assay for Inhibitors of Recombinant Selenoprotein Glutathione Peroxidase 4 (GPX4) (AID 1845192). Note: nearly all actives have a fitted effect of over 65% in size. An outline of the steps:
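GR-coupled readout: 100 nM GR, 1 mM GSH, 0.5 mM NADPH; NADPH fluorescence (ex 340/em 450 nm) read at t=0 and after 15 min RT. GPX4 200 nM, preincubated 30 min with compound; substrate 0.5 mM CHP.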

Assay [3] addresses Luciferin 4-monooxygenase (Photinus pyralis) (UniProt P08659). The assay is described as follows: Primary firefly luciferase (FLuc) qHTS assay for identification of artifact compounds. (AID 1845220). Note: nearly all actives have a fitted effect of over 60% in size. Put shortly:
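qHTS, 15 min compound preincubation with substrate (10 uM luciferin, 10 uM ATP) at RT, then 10 nM FLuc; 5 min; luminescence; % inhibition vs no-enzyme/DMSO controls, 4-parameter Hill fit.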

Assay [4] in a line: Primary fluorescence-based thiol-reactive (MSTI) qHTS assay for identification of artifact compounds. (AID 1845221).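 For activity change, negative = thiol reactive: series mostly up to about 54 µM; thiol-reactive compounds lower the probe fluorescence signal.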 Note: nearly all actives have a fitted effect of over 65% in size. Note: potency is the fitted concentration of half-maximal effect. An outline of the steps: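 Thiol-reactive compounds detected by quenching of 4 uM MSTI fluorescence (525/598 nm) after 1 h room-temperature dark incubation in PBS pH 7.4, 2% DMSO. qHTS titration; percent inhibition Hill-fitted against Acetyl-MSTI/MSTI controls.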

The test system of assay [5] is Nanoluciferase (engineered Oplophorus gracilirostris luciferase). Briefly: Primary Nanoluciferase (NLuc) qHTS assay for identification of artifact compounds. (AID 1845222).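 For activity, negative = inhibition: series mostly up to about 54 µM; 0% = DMSO and -100% = no enzyme.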 Note: potency is the fitted concentration of half-maximal effect. An outline of the steps: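 Luminescence read-out of secreted NLuc in S16 cell conditioned medium (1:55); compounds tested with 15 min RT preincubation, then Nano-Glo substrate 1:100, 5 min. % inhibition vs no-enzyme and DMSO controls, 4-parameter Hill fit.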

A number with no mark means an inactive call. Results filed as inconclusive are left out. Calls of active or inactive are those of the source. Calls come from the whole dose curve; as a rule, active = well fitted curve in the direction sought with a large enough effect; inconclusive = small, poorly fitted or top-dose-only effect, or another doubt; inactive = no such curve, though single readings can be large; an effect the other way counts as inactive or inconclusive.

Phospholipid hydroperoxide glutathione peroxidase GPX4 (Homo sapiens), sequence (P36969 whole entry, looked up): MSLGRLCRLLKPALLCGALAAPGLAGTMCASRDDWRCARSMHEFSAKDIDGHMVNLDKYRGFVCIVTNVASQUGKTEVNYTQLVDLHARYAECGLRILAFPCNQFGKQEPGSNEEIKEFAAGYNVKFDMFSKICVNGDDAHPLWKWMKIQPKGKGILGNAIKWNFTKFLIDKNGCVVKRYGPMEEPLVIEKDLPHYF
Glutathione peroxidase 1 (Homo sapiens), sequence (P07203 whole entry, looked up): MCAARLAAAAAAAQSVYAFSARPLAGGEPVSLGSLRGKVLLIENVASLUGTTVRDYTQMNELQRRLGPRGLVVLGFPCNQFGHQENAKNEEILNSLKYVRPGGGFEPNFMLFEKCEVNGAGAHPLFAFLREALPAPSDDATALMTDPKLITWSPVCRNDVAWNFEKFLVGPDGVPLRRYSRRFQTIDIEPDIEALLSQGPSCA

On to `O=C(NCCCNC(=O)c1ccc[nH]c1=O)c1cc(-c2ccccc2)on1`, for which the Potency result in assay [1], in assay [2], in assay [3] and in assay [4] was “inactive” in each case.
For `Oc1ccc(-c2cnc3ccc(NCc4ccco4)nn23)cc1`, the Potency result in assay [1], in assay [2] and in assay [3] was “inactive” each time. For the same compound, the Potency in assay [4] is 5.97 µM (active).
With `C1=Cc2ccccc2C(=C2CCN(CCCCc3nn[nH]n3)CC2)c2ccccc21`, the Potency result in assay [1], in assay [2], in assay [3] and in assay [4] was “inactive” each time.
On to `C[C@@H]1O[C@@H](O[C@H]2[C@H](OC(=O)[C@]34CCC(C)(C)C[C@H]3C3=CCC5[C@@]6(C)C[C@H](O)[C@H](O[C@@H]7O[C@H](C(=O)O)[C@@H](O)[C@H](O)[C@H]7O)[C@@](C)(CO)C6[C@H](O)C[C@@]5(C)[C@]3(C)C[C@H]4O)O[C@@H](CO)[C@@H]2O)[C@H](O)[C@H](O)[C@H]1O[C@@H]1OC[C@@H](O)[C@H](O[C@H]2OC[C@](O)(CO)[C@H]2O)[C@H]1O` (some centres undefined), for which the outcome in assay [1] is “inactive [at 9.52 µM]”; in assay [2], “inactive [at 9.73 µM]”; in assay [3] it was “inactive [at 11.6 µM]”. Moreover, the activity change, negative = thiol reactive in assay [4] is 391% [at 11.5 µM]. The activity, negative = inhibition in assay [5] was 1.66% [at 11.6 µM].
Consider `CCCc1cc(C)[nH]c(=O)c1CNC(=O)c1cc(-c2ccnc(N3CCN(C)CC3)c2)cc2c1cnn2C(C)C`, for which the Potency result in assay [1], in assay [2], in assay [3] and in assay [4] was “inactive” throughout.
On to `C[C@@H]1C[C@H](C)CN(CCC(=O)Nc2ccc(Br)cc2)C1`, for which the Potency entry in assay [1], in assay [2], in assay [3] and in assay [4] was “inactive” each time.
Turning to `COc1c(F)cccc1C(=O)N1C[C@@H](C)CC[C@H]1CNc1ccc(Br)cn1`, the Potency entry in assay [1], in assay [2], in assay [3] and in assay [4] was “inactive” each time.
Regarding `CC(=O)CC(=O)Nc1ccc(Cl)c(C(F)(F)F)c1`, the Potency entry in assay [1], in assay [2], in assay [3], in assay [4] and in assay [5] was “inactive” throughout.
Take `CCCNCCc1ccc(NS(=O)(=O)c2ccc(OC(F)(F)F)cc2)cc1`: the Potency entry in assay [1], in assay [2], in assay [3], in assay [4] and in assay [5] was “inactive” throughout.
`CCNC1(C(N)=O)CN(c2nc(C)nc3c(-c4ccc(Cl)cc4)c(-c4ccccc4Cl)nn23)C1`: the Potency entry in assay [1], in assay [2], in assay [3], in assay [4] and in assay [5] was “inactive” throughout.
With `COc1c(CCC(=O)O)cccc1O[C@@H]1O[C@H](CO)[C@@H](O)[C@H](O)[C@H]1O`, the Potency entry in assay [1], in assay [2], in assay [3] and in assay [5] was “inactive” in each case. Also, the Potency in assay [4] is 13.1 µM (active).
Take `CN(C)C(=O)NC1(c2ccccc2)CCN(CCC[C@]2(c3ccc(Cl)c(Cl)c3)CCCN(C(=O)c3ccccc3)C2)CC1`: the Potency result in assay [1], in assay [2], in assay [3], in assay [4] and in assay [5] was “inactive” throughout.
With `O=C(/C=C/c1ccccc1O)O[C@@H]1O[C@H](CO)[C@@H](O)[C@H](O)[C@H]1O`, the Potency entry in assay [1], in assay [2], in assay [3], in assay [4] and in assay [5] was “inactive” each time.
On to `COC1CC(O[C@H]2CC[C@]3(C)C4CC[C@]5(C)C(C6=CC(=O)OC6)=CCC56OC46CC[C@@H]3C2)OC(C)C1O[C@@H]1O[C@H](CO[C@@H]2O[C@H](CO)[C@@H](O)[C@H](O)[C@H]2O)[C@@H](O)[C@H](O)[C@H]1O` (some centres undefined), for which the Potency entry in assay [1] and in assay [2] was “inactive” each time. Also, the outcome in assay [3] was “inactive [at 11.6 µM]”. For the same compound, the activity change, negative = thiol reactive in assay [4] was 101% [at 11.5 µM]. The activity, negative = inhibition in assay [5] is 0% [at 11.6 µM].
Turning to `CN(C)c1ccnc2sc3c(=O)n(N4CCCCCC4)cnc3c12`, the Potency result in assay [1], in assay [2], in assay [3], in assay [4] and in assay [5] was “inactive” throughout.
As to `CC(C)(O)C(=O)N1CCN(c2ccc(C(F)(F)F)c(C3=C(c4c[nH]c5ccccc45)C(=O)NC3=O)c2)CC1`, the Potency result in assay [1], in assay [2], in assay [3] and in assay [5] was “inactive” each time. Moreover, the Potency in assay [4] is 3.36 µM (active).
Take `CCC(C)c1ccc(NC(=O)Cn2cnc3c2c(=O)n(C)c(=O)n3C)cc1` (centres undefined): the Potency entry in assay [1], in assay [2], in assay [3], in assay [4] and in assay [5] was “inactive” in each case.
With `C=CC(=O)Nc1ccc2ncnc(Nc3cccc(Br)c3)c2c1`, the Potency result in assay [1], in assay [2], in assay [3], in assay [4] and in assay [5] was “inactive” in each case.
Consider `C=C1C(=O)O[C@@H]2[C@H]1CCC(C)=C(CCC(=O)O)[C@@]2(C)O`, for which the Potency entry in assay [1], in assay [2], in assay [3], in assay [4] and in assay [5] was “inactive” each time.
On to `CC1=C(C(=O)Nc2cc(Cl)ccc2Cl)C(c2ccco2)C2=C(CCCC2=O)N1` (centres undefined), for which the Potency result in assay [1], in assay [2], in assay [3], in assay [4] and in assay [5] was “inactive” throughout.
With `COc1ccccc1N1CCN(CC[C@@](C)(C(=O)C2CCCCC2)c2ccccc2)CC1`, the Potency result in assay [1], in assay [2], in assay [3], in assay [4] and in assay [5] was “inactive” in each case.
In the case of `CC(=O)OC1CC(C)C2(CCC3(CC(=O)OC3O)O2)C2(C)CCCC(C)(C)C12` (centres undefined), the Potency result in assay [1], in assay [2], in assay [3], in assay [4] and in assay [5] was “inactive” each time.
For `Cc1noc(-c2ccc(-c3ccc(CC(=O)O)cc3)cc2)c1NC(=O)O[C@H](C)c1ccccc1Cl`, the Potency result in assay [1], in assay [2], in assay [3] and in assay [4] was “inactive” in each case. The Potency in assay [5] is 9.53 µM (active).
Regarding `O=C(Nc1ccc(Cl)cc1)c1ccccc1NCc1ccncc1`, the Potency entry in assay [1], in assay [2], in assay [3], in assay [4] and in assay [5] was “inactive” in each case.
In the case of `O=C(NCCCc1ccccc1)c1cccc(-c2cc(O)c3ncccc3c2)c1`, the Potency entry in assay [1], in assay [2], in assay [3], in assay [4] and in assay [5] was “inactive” each time.
